# Measurements from the supplement of paper PMC11417369.
# ± gives the standard deviation of the averaged measurements. The full ranking holds about 25,000 sequences; the median of “ln(normalized median fluorescence intensity)” is about 8.6, and the highest 2% start at about 10. Many of the other results were omitted from the sample, so the highest values are more common in it than they were.
# Test system: PfAP2-EXP AP2 domain (GST-tagged)
# Assay: gcPBM binding intensity (ln(normalized median fluorescence intensity)); higher = stronger DNA binding
# Outline: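 Binding intensity is the highest Masliner-normalised natural-log median intensity over replicate spots in either probe orientation. To obtain it, GST-tagged P. falciparum DNA-binding domains made in E. coli were incubated for 1 h on an Agilent 4 × 180k array of primer-extended double-stranded 36-bp intergenic genomic probes plus negative controls. Detection used Alexa488 anti-GST antibody with scanning at 488 nm.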
row,Sequence,gcPBM binding intensity (ln)
1,TAAAAAAAAACATATACACACAAAAACGTACACATA [CACACA_site1354],8.86 ± 0.36
2,TATAAAATGTAATCTGAACACACATATTTTTTTAAT [CACACA_site8521],8.11 ± 0.37
3,TAATATTTTTTGTGTACACATATATATATATATATA [CACACA_site5504],10.2 ± 0.53
4,TTTTTTTAATTAGTTTGTACATATTGTTATAATATA [XGTACX_site6294],8.56 ± 0.4
5,AGAATCACCAAATATGTACACACCTTAACATGTTTA [CACACA_site2068],9.01 ± 0.46
6,TATTTTTTTTTTATATGTACATAATTTCAAATAAAT [XGTACX_site7747],8.62 ± 0.48
7,TATCATTTTGTATATAGTACATATATAAAATCGTTA [XGTACX_site3875],8.35 ± 0.29
8,ATTTTGCCTGACCCATGTACATATTATTTTTTGCAT [XGTACX_site2258],9.41 ± 0.4
9,TATATATAGAAACACACACACACATATATATATATT [CACACA_site2539],8.73 ± 0.67
10,TTAAAGGGAATGTATACACACGTTTCTCTATGTTAT [CACACA_site4793],8.59 ± 0.31
11,ACGTATCAAAAAATTTGTACATATATATATATATAT [XGTACX_site1024],10.1 ± 0.35
12,TTTTTAATTTACTGTCATAGGTACCTTAACTTATCA [CACACA_negctrl_site1664],8.72 ± 0.49
13,AAAACACAAAAAAAATGTACACATATATATATATAT [XGTACX_site8509],10 ± 0.38
14,GAAATGTGATAATATACACACACGCATATATATATA [CACACA_site4332],9.86 ± 0.3
15,AACGCACATATATTTATGTATATATATATATATATA [GTGCAC_negctrl_site478],10.2 ± 0.31
16,ACAAAAGGGGAATACACACACATATATAAATAAATA [CACACA_site7111],8.73 ± 0.45
17,CCTTTTTTGTTTTATGCACACCATATAACCAAGGCT [CACACA_site7893],8.98 ± 0.18
18,AACTTACTTGGACATACACACATATATATATATATA [CACACA_site2978],10.2 ± 0.44
19,ATTTTTTTGTTAATTTGTACATAAAATTTTATTTTA [XGTACX_site7007],8.72 ± 0.42
20,TTTCTTTTACATATTTGTACATATATAAATTTATAT [XGTACX_site1787],8.91 ± 0.35
21,AATATAATATAATGCACACATAAAACAAAAAAAAAA [CACACA_site3012],8.82 ± 0.47
22,ATATATATTTATATATGTACATATTTTTGTGTATTT [XGTACX_site1183],8.55 ± 0.43
23,TTTTTTTTTTGATGTTGTACATATATATTATATAAT [XGTACX_site2765],8.55 ± 0.4

row,Sequence,gcPBM binding intensity (ln)
1,ATATATATATATATATGTACATACAATTATATTCTC [XGTACX_site1133],10.2 ± 0.29
2,ATAAAATAAAATAAAAGTACATAAATATATATATAT [XGTACX_site6110],9.83 ± 0.28
3,AATAAATTATATATCACACATATATATTTATATTTA [CACACA_site5964],8.13 ± 0.23
4,TTTTATTCCTATTTATTTATATTTTTGTCTTATATC [CACACA_negctrl_site125],8.8 ± 0.43
5,AAAAGGAACAGACACACACACATATATATATATATA [CACACA_site3587],10.3 ± 0.25
6,ATAATAAAAATATATACATGCATTATTATATATATA [TGCATGCA_site799],8.97 ± 0.16
7,TAATTCGCAAAAGAAAGAAATTAAGAAAAAGAAAAA [XGTACX_negctrl_site614],8.32 ± 0.68
8,TATCAAAATTGTAATTGTACTTGTAAGTGGATATAT [XGTACX_site5949],8.68 ± 0.3
9,ACTACATAATATTTACGTACCTAAAAAATTCTTATA [XGTACX_site509],8.51 ± 0.33
10,TGCATATACGCAAGCACACATATATATATATATATA [CACACA_site1069],10.2 ± 0.51
11,AACCACATACATATAACACACATATACAATATATAT [CACACA_site8607],8.55 ± 0.45
12,TATATATATATGTGTACACATGTCGCATTTTTTTAT [CACACA_site4648],10 ± 0.26
13,CAAGAATAAAAATACAAGCACACATGTATGAAATAT [CACACA_site3214],8.91 ± 0.42
14,TTTATATATATAAATATGTAGATAACAATATTCTGA [TGCATGCA_negctrl_site554],8.16 ± 0.44
15,ATATATATATATATATGTACATAAATATAAATTTAA [XGTACX_site8715],10.2 ± 0.24
16,ATATTTAAATGGATCACACATATATATATATATATA [CACACA_site5255],10.3 ± 0.3
17,ATTAGCTACAAACAAAGGCTACCTATAGCAAGAGGG [GTGCAC_negctrl_site33],8.84 ± 0.39
18,TGATATTATATATATACACACATGTATGTATTTATA [CACACA_site4874],8.32 ± 0.42
19,ATTTTTTTTTTTAATACACACAATTTTGATGAAGCA [CACACA_site3157],8.26 ± 0.41
20,TAGTACACACAAAATACATGCGGGGTTTAATATTTA [TGCATGCA_site576],8.78 ± 0.45
21,TTTTTAATTTTTTGTTGTACATATAATATATTATTA [XGTACX_site4903],8.6 ± 0.27
22,ATTTTTTATGAAAATAAACACACGATTTATTATATA [CACACA_site1312],8.14 ± 0.33
23,GTTATATATATATATATATATATATATATTTTTTTT [GTGCAC_negctrl_site597],8.84 ± 0.15

row,Sequence,gcPBM binding intensity (ln)
1,GAGAAATGGGGACACACACACATATTATATATATAT [CACACA_site4943],9.71 ± 0.2
2,AAAAGGAAAAATATCACACATATATATATATATATA [CACACA_site5586],10.2 ± 0.34
3,ATATTTTTTTTCTACACACATACAAATATATATTAT [CACACA_site2359],8.97 ± 0.46
4,AAAAAAAAAAAAGAAAAATATATATATAAATAAATA [GTGCAC_negctrl_site569],8.29 ± 0.67
5,TATGTATATTTTAATTGTACGTGTATGGTTGTAAAT [XGTACX_site8738],8.79 ± 0.38
6,AGTATATATACACAAGGGGAATACATATACAAAATT [TGCATGCA_negctrl_site244],8.89 ± 0.39
7,TATATATATAAGATTGTGCACATTAAAATGATAGAA [GTGCAC_site9621],9.265 ± 0.049
8,ACATATTAATTATAAAGTACATATATATATATATAT [XGTACX_site4540],10.3 ± 0.18
9,AAATAATATATGAATGCACACAGTAAAAATTAAAGA [CACACA_site2252],8.94 ± 0.35
10,ATATATAGATAATCAAGTACATAACAAGATATAAGA [XGTACX_site2186],8.81 ± 0.47
11,ATTATATAATTGTCTTCACACACACCGATATATATA [CACACA_site8883],8.93 ± 0.51
12,TTTATATTTATATATACACACATATACATCCTATTT [CACACA_site3079],8.54 ± 0.31
13,TTTTTTTTTTTGTTTTGTACATAAATTGCAACCAAT [XGTACX_site8949],8.73 ± 0.57
14,AATGATAAATAAAAAGCATGCAACAAATAAAAATAA [TGCATGCA_site453],9.84 ± 0.22
15,AAATTTATAAAGAACACACACATATATATATATATA [CACACA_site48],10.2 ± 0.27
16,ATATATATATATATATGTACATACATATTGTTTGGT [XGTACX_site2284],10.3 ± 0.76
17,AAGTACCATATAGGCACACATATATATATATATATA [CACACA_site3282],10.2 ± 0.34
18,CACAATACTTTCATCACACATATATATATATATATA [CACACA_site4677],10.1 ± 0.28
19,TATACAGATGGACACACACACATATATATATATATA [CACACA_site5272],10.2 ± 0.3
20,GTATATATGTATATATGTACATATATATAATATATT [XGTACX_site56],8.5 ± 0.16
21,TTTTTTGCTAAAAAGAGTACTAATAAAAAATTTATT [XGTACX_site5235],8.34 ± 0.34
22,AAACAGAAGACATATACACACATACAAAAAAGTGCA [CACACA_site4699],8.81 ± 0.33
23,TATATATACATATACACACATACGTACATACATATA [CACACA_site3585],8.75 ± 0.31

row,Sequence,gcPBM binding intensity (ln)
1,TACACAAGCGGACACACACACATATATATATATATA [CACACA_site4832],10.3 ± 0.13
2,AAATGTTGAAATGATACACACATATATATATATATA [CACACA_site2517],10.3 ± 0.32
3,CCTAAATAAATGGACACACACATATTTATATTTATA [CACACA_site6789],8.46 ± 0.45
4,TTTTAAACAAGACACACACACATATATATATATATA [CACACA_site925],10.2 ± 0.35
5,CATTATTATTAACATACACACGTGTTATATACCCCC [CACACA_site9365],10.2 ± 0.41
6,TATATATATATATATTGTACTTTATATGTTCTTATA [XGTACX_site7545],10.3 ± 0.11
7,TTATAAATGTAACGATGTACTTTTAAAAGTTTCCTT [XGTACX_site109],8.36 ± 0.38
8,ACAAAATAAAACATCTGTACATATTATTATTATAAG [XGTACX_site4802],8.34 ± 0.35
9,ATAATATTATTATAATGTACATATTTCGATATAAAT [XGTACX_site8808],8.61 ± 0.42
10,AATTTTTAGTATATAACATAAAATAAAATAAAATAA [GTGCAC_negctrl_site696],8.47 ± 0.38
11,CGAAATCATATGTACACACACATATATATATATATA [CACACA_site2151],10.2 ± 0.62
12,TATTAAATATTGTAATGTACATATATAATATAATAT [XGTACX_site1809],8.53 ± 0.17
13,AAATGTTATATATAATGTACTTGTAAGAACGTTCCT [XGTACX_site2840],8.67 ± 0.45
14,GACCATGTTAACAAAGCATGCATCTCTATATGTTTA [TGCATGCA_site358],8.87 ± 0.49
15,CATACATACGGACACACACACATATATATATATATA [CACACA_site5598],10.2 ± 0.41
16,AAAAATACCTTATATATACACACTATGTTTTTCTTT [CACACA_site1192],8.71 ± 0.28
17,AAAAGGAACGGACACACACACATATATATATATATA [CACACA_site5894],10.2 ± 0.49
18,TATTTATGTTCATATAAACACACGTAAAATTCAAGG [CACACA_site1538],8.62 ± 0.39
19,CTTCCTTAGGAATGTACACACATATATAATATGTTG [CACACA_site461],8.53 ± 0.4
20,ATAAAAAAATATAAATGTACATATATATATATATAT [XGTACX_site5620],10.2 ± 0.2
21,AAAATTAAAAATTACTGTACGTATTAGAGAATAAAT [XGTACX_site2567],8.53 ± 0.32
